± gives the standard deviation of the averaged measurements.
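Note: TDF denotes transformed human dermal fibroblasts of mesenchymal origin.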

For this experiment, the system named is TDF. The experiment in a line: cell number relative to DMSO (% of DMSO); higher = more cells (less growth inhibition / toxicity). As to conditions: concentration: 10 µM; 24 h. The gist of the method:
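Using 384-well plates with 800 cells per well in RPMI plus 10% FBS, HCC1569 and TDF cells were exposed to compounds at 10 µM, in triplicate, for 24 h at 37 °C. Imaging of six fields per well at ×10 followed H1.0 and DAPI staining. The reported quantity, H1.0 nuclear intensity or cell number, is a median of replicates given as percent of the plate control, and HCC1569 values were smoothed for positional effects.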
Consider `CCCCCC=CCC(O)C=CC=CC=CC(O)CCCC(=O)O` [5(S),12(R)-DIHETE all trans], for which the cell number is 97.
Consider `Oc1ccc(C=Cc2cc(O)cc(O)c2)cc1` [Resveratrol], for which the cell number came out at 79.5 ± 4.
As to `CCCCCCCCC1OC1CCCCCCCC(=O)O` (centres undefined) [Epoxy-oleic acid], the cell number amounted to 99.9.
In the case of `O=c1cc(-c2ccccc2)oc2cc(O)ccc12` [7-Hydroxyflavone] it was 104; in that of `COC1=C2CC(C)=c3c(C(C)=O)c(OC)c(O)c4c3c2c2c(cc(OC)c3c(OC)cc(O)c4c32)C(=O)C1=O` [Hypocrellin B], 95; in that of `O=C(O)c1ccc(O)c2ncccc12` [8-hydroxy-5-quinolinecarboxylic acid], 99.2.
In the case of `O=C1C(=O)c2ccccc2C(O)=C1C1CCC(c2ccc(Cl)cc2)CC1` (centres undefined) [Atovaquone] it was 99; in that of `CN(C)CC=C(c1ccc(Br)cc1)c1cccnc1.Cl.Cl` [Zimelidine dihydrochloride], 86.6; in that of `Cl.O.O=C(O)CN(CCN(CC(=O)O)Cc1ccccc1O)Cc1ccccc1O`, 98.8.

(Values after the supplement of paper PMC7156485.)
